# Screening results from PubChem.
# TDP1 cell CPT: qHTS for Inhibitors of human tyrosyl-DNA phosphodiesterase 1 (TDP1): qHTS in cells in presence of CPT. chicken DT40 Tdp1-/-;hTDP1 cells + 20 nM CPT, ATP luminescence, 48 h. Potency, µM (top dose mostly 46.2 µM), inactives show at the highest dose activity change, negative = growth inhibition, hits mostly inhibitors. actives 12% (n = 420,000); also: potency is read from the fitted curve at half-maximal effect; nearly all actives have a fitted effect of over 55% in size
#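 Chicken DT40 Tdp1-/- cells stably complemented with human TDP1 were seeded at 400 cells/well in medium containing 20 nM camptothecin, exposed to pin-transferred compounds, and grown at 37 °C for at least 48 hr. Viability was read as ATP luminescence.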
# IL1B secr inh: qHTS for Inhibitors of Inflammasome Signaling: IL-1-beta AlphaLISA Primary Screen; THP-1 LPS/ATP IL-1B secretion, AlphaLISA, 16 h; stronger effect = lower value; activity change, % at 57.5 µM; actives 4.7% (n = 360,000); in the data active = activity change below about -50%; inconclusive = mostly about -30% to -49%
#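 THP-1 cells pretreated 1 hr with compounds (up to 57.5 uM final), then stimulated with LPS (250 ng/mL final) plus ATP (1.25 mM final); secreted IL-1B measured by AlphaLISA after 16 hr, decreased signal indicating inhibition.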
# HT1080 IDH1KD tx: qHTS for induction of synthetic lethality in tumor cells producing 2HG: qHTS for the HT-1080-IDH1KD cell line; Potency, µM (top dose mostly 46.1 µM), inactives show at the highest dose activity, negative = toxicity, hits mostly cytotoxic; actives 2% (n = 360,000); AID 686971, 2013; HT-1080 IDH1 knockdown viability, ATP luminescence, 48 h;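 also: potency is read from the fitted curve at half-maximal effect; 0% = DMSO wells and -100% = cell-free medium wells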
#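 Cytotoxicity counter-line: IDH1KD HT-1080, 48 h, CellTiter-Glo. Curves classed by r2, magnitude and activity.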
# TDP1 cell noCPT: qHTS for Inhibitors of human tyrosyl-DNA phosphodiesterase 1 (TDP1): qHTS in cells in absence of CPT | actives 15% (n = 420,000) | AID 686978, 2013 | Potency, µM (series often up to 46.2 µM), inactives show at the top dose activity change, negative = growth inhibition, hits mostly inhibitors | DT40 Tdp1-/- hTDP1 cells, no CPT, ATP luminescence, 48 h; also: potency is read from the fitted curve at half-maximal effect; nearly all actives have a fitted effect of over 55% in size
#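 No-CPT arm: Tdp1-/-;hTDP1 DT40 cells (400/well) plus compounds, incubated ≥48 hr at 37 °C. Readout CellTiter-Glo luminescence.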
# HT1080-NT tox: qHTS for induction of synthetic lethality in tumor cells producing 2HG: qHTS for the HT-1080-NT fibrosarcoma cell line. Potency, µM (series often up to 46.1 µM), without a hit: at the highest dose activity, negative = less viability, usual class: cytotoxic. HT-1080-NT fibrosarcoma viability, CellTiter-Glo ATP luminescence, 48 h. actives 1.6% (n = 360,000);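 also: NT is the 2HG producing partner of a matched IDH1 knockdown line; potency is read from the fitted curve at half-maximal effect; 0% = DMSO-treated cells and -100% = media-only wells without cells; nearly all actives have a fitted effect of over 55% in size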
#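 A 48-hour cytotoxicity screen used HT-1080-NT cells plated 2 hours before compound delivery. ATP-based CellTiter-Glo luminescence measured viability, normalized to DMSO and no-cell controls.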
# Active calls of the source: *; ? = inconclusive; . = no result shown. Shown are actives, neighbours in structure and some others; about 19% of the full set was active somewhere. Unless noted, calls follow the shape of the dose curve; as a rule, active = well fitted curve in the direction sought with a large enough effect; inconclusive = small, poorly fitted or top-dose-only effect, or another doubt; inactive = no such curve, though single readings can be large; an effect the other way counts as inactive or inconclusive. Unless noted, % is scaled to controls: 0 for no effect and ±100 for the full control effect.
SMILES,TDP1 cell CPT,IL1B secr inh,HT1080 IDH1KD tx,TDP1 cell noCPT,HT1080-NT tox
COc1cccc(C(=O)c2c[nH]c(C(=O)NCc3cccs3)c2)c1,-2%,-62*,7%,-22%,-4%
O=C(C[C@@H]1C/C=C\C[C@H](NC(=O)OCC2c3ccccc3-c3ccccc32)C(=O)OC[C@H]2CCCN2C1=O)N[C@H](CO)Cc1ccccc1,4.6µM*,-16,-10%,5.2µM*,-12%
O=S(=O)(c1ccccc1)c1nc(-c2ccccc2Cl)oc1N1CCCCCC1,?,.,.,21µM*,.
CSc1nc2sc3c(c2c(=O)n1C1CCCCC1)CCN(C)C3,-9%,-4,9%,?,6%
Cc1onc(-c2ccccc2Cl)c1C(=O)N1CCN(C)CC1,8%,30,-3%,-3%,3%
COc1ccc(Cl)cc1N1C(=O)/C(=C/c2sccc2C)N=C1SCC(=O)NC1CC1,?,-70*,-20%,16µM*,-20%
CCOCC(=O)N1CCc2ccccc21,0%,51,-7%,18µM*,-4%
CCN1C(=O)[C@@H]2[C@@H](c3ccc(-c4ccc(C(C)=O)cc4)cc3)N3CCCC[C@@]3(C(=O)OC)[C@@H]2C1=O,16µM*,0,3%,18µM*,-1%
COc1nc(N)nc2c1ncn2C1OC(CO)CC1O (stereo not drawn),1µM*,0,0%,1.5µM*,3%
Cc1ccc(Cl)cc1NC(=O)C1CCN(c2nc3ccccc3n3cccc23)CC1,?,.,.,16µM*,.
COc1ccc(CCN(C)C(=O)c2ccc(C)c(S(=O)(=O)N3CCCCC3)c2)cc1OC,-29%,?,6%,?,0%
O=C(Nc1nc2ccc(F)cc2s1)C1=NN(c2ccccc2)C(=O)CC1,-6%,55,0%,2%,-2%
CC(=O)N1N=C(c2ccccc2O)CC1c1cccs1 (stereo not drawn),?,-65*,-14%,6.5µM*,-18%
COc1ccccc1CNc1ncncc1-c1ccccc1C(F)(F)F,-4%,.,.,-17%,.
Cc1ccccc1OCCn1c(C)nc2ccccc21,?,-26,?,?,-18%
O=C(NNS(=O)(=O)c1ccc(Cl)cc1)c1cnn(-c2ccccc2)c1-n1cccc1,1.5µM*,4,1%,2.1µM*,5%
COC(=O)c1ccc(COc2ccccc2/C=C(\C#N)C(=O)Nc2c(C)cc(C)cc2C)cc1,8.2µM*,-79*,18µM*,10µM*,9.2µM*
NC(=O)C1CC(=O)N(c2ccc(OCc3ccc(F)cc3)cc2)C1 (stereo not drawn),16%,24,1%,-18%,8%
CCc1ccc(/C=N\NC(=O)c2ccc(Br)o2)s1,?,-8,-16%,23µM*,-1%
COc1ccc(/C=N/NC(=O)c2ccc(COc3cccc4cccnc34)cc2)cc1OC,-14%,-5,11%,3%,22%
Oc1ccc2ccccc2c1C=Nc1ccccc1Br,3%,24,-27%,-25%,-24%
Cc1ccc(C)c(COC(=O)CCN=C2NS(=O)(=O)c3ccccc32)c1,-18%,9,-2%,-6%,5%
CCSc1nn2c(=O)c3ccccc3nc2s1,-24%,-11,-4%,?,1%
Cc1ccc(Cc2c(C)nc3c(-c4ccccc4)c(C)[nH]n3c2=O)cc1,6.5µM*,.,.,4.6µM*,.
CC1(C)COCN1S(=O)(=O)c1ccc(C(=O)Nc2nnc(-c3ccc(Cl)s3)o2)cc1,4µM*,61,2.8µM*,4.5µM*,?
SMILES,TDP1 cell CPT,IL1B secr inh,HT1080 IDH1KD tx,TDP1 cell noCPT,HT1080-NT tox
C=CCSc1nc2ccccc2c(=O)n1Cc1ccccc1,23%,0,0%,-10%,14%
COc1ccc(CCNC(=O)C2CC3Cn4c(nc5cc6ccccc6cc54)C3N2C)cc1 (stereo not drawn),15µM*,-12,6%,21µM*,3%
Cc1ccc(O)c(C2=Nc3ccccc3N=C(c3cccs3)C2)c1,?,-12,-1%,16µM*,0%
CCCCCC(=O)N1C[C@@H](O)[C@H](n2cc(C3CC3)nn2)C[C@@H]1c1ccc(Cl)cc1,-22%,-17,-2%,-32%,-8%
Cc1cc(C)[n+](C)c2ccccc12,3%,.,.,-10%,.
CCOc1ccc(-c2c(C)nn3c(C)c(C(=O)NCCc4ccc(Cl)cc4)cnc23)cc1OCC,15µM*,.,.,6.5µM*,.
COc1cc(C(=O)NC(c2ccc(Cl)cc2)c2cc(Cl)c3cccnc3c2O)cc(OC)c1OC (stereo not drawn),10µM*,.,.,5.2µM*,.
CC1CCN(CCc2nc3cc(NC(=O)COc4ccc([N+](=O)[O-])cc4)ccc3n2C)CC1,16µM*,-101*,?,?,-7%
Cc1cc(C(=O)OCC(=O)NC2CCS(=O)(=O)C2)c(C)n1-c1ccccc1 (stereo not drawn),?,-13,-4%,12µM*,-6%
Cc1cc(C)cc(NC(=O)N2CCN(C/C=C/c3ccccc3)CC2)c1,-6%,-26,-19%,-25%,-17%
CC[N+]1(CC(=O)c2ccc(I)cc2)CCCCC1,?,.,.,-20%,.
NC(=O)c1cc(-c2csc(-c3cccnc3)n2)ccc1O,-23%,?,-10%,13µM*,-1%
COCCNC(=O)CSc1ccc(C)cc1,4%,2,3%,15%,7%
CCOCCCNC(=O)c1[nH]c2cc(OC)ccc2c1Sc1ccccc1,-25%,.,.,-4%,.
CCOC(=O)C1=C(C)NC(C)=C(C(=O)OCC)C1c1sccc1C,?,23,-23%,?,-10%
